Test results as given in PubChem BioAssay (NCATS).
“And” between values parts separate entries of the source, which are not always exact repeats. Equal entries are not always repeated. Results filed as inconclusive are left out. Unmarked numbers belong to inactive results. The source made the active and inactive calls. Calls follow the shape of the dose curve; as a rule, active = well fitted inhibition curve with a large enough effect; inconclusive = small, poorly fitted or top-dose-only effect; inactive = flat fitted curve, though single readings scatter.

Assay: Primary qHTS for inhibitors of nuclear receptor binding SET domain protein 2 (NSD2) in an isogenic RCH-ACV NSD2 p.E1099K mutant (9B) (AID 1645876); also: nearly all actives have a fitted effect of over 70% in size
Settings: RCH-ACV (leukaemia line) NSD2 E1099K (9B) viability, CellTiter-Glo, 72 h; series mostly up to 44.9 µM; activity change, negative = viability loss: at the top concentration
% is scaled to controls: 0 for no effect and ±100 for the full control effect; potency is read from the fitted curve at half-maximal effect.

Row | SMILES | Potency | activity change, negative = viability loss [%]
1 | O=C(c1ccccc1)c1ccc2nc(NC(=O)c3csc(C4CCN(c5ncnc6ccsc56)CC4)n3)[nH]c2c1 | 3.25 µM (active) | 
2 | COc1cccc(-c2cc(NCc3ccc4c(c3)OCO4)nc(N)n2)c1 | 0.205 µM (active) | 
3 | COCCOc1ccc(N2CCN(CCn3ncc4c3nc(N)n3nc(-c5ccco5)nc43)CC2)cc1 |  | -2.23
4 | CN(CCc1ccc(Nc2ncc(-c3cccnc3)s2)cc1)Cc1ccccc1 | 8.17 µM (active) | 
5 | CN(c1ccccc1CNc1nc(Nc2ccc3c(c2)CC(=O)N3)ncc1C(F)(F)F)S(C)(=O)=O | 1.29 µM (active) | 
6 | CC(C)(C)c1cc(Br)cc([C@H](CC(=O)O)NC(=O)CNC(=O)c2cc(O)cc(NC3=NCC(O)CN3)c2)c1 (stereo partly drawn) |  | -2.55
7 | O=C(O)c1cccc(S(=O)(=O)N2CCc3ccccc3C2)c1 |  | -6.57
8 | N#Cc1ccc2[nH]cc(CCCCN3CCN(c4ccc5oc(C(N)=O)cc5c4)CC3)c2c1 | 14.5 µM (active) | 
9 | NC(=O)c1cnc(NCCc2ccc(O)c(Cl)c2)nc1NCc1ccccc1 | 1.29 µM (active) | 
10 | COc1cc2c(NC3CCN(CC4CCCCC4)CC3)nc(N3CCCN(C(C)C)CC3)nc2cc1OCCCN1CCCCC1 | 2.58 µM (active) and 5.25 µM (active) | 
11 | Cc1c[nH]c2nccc(Oc3c(F)cc(Nc4cc(Cl)nc(N)n4)cc3F)c12 | 0.728 µM (active) | 
12 | CCCCCCOc1cc2c(cc1N(C)c1ncc(C(=O)O)cn1)C(C)(C)CCC2(C)C |  | -3.73
13 | CCS(=O)(=O)N1CCN(c2ccc(Nc3ncc(C(N)=O)c(NC4CC4)n3)cc2)CC1 | 230 nM (active) and 417 nM (active) | 
